# Assay outcomes: PubChem BioAssay, National Center for Advancing Translational Sciences (NCATS)
# The list is not random: actives were taken first. Their share in the collection is about 13%.
# Cycloheximide cs: counter-screen for Shiga toxin inhibitors: cycloheximide protein synthesis inhibition. 12% of 300,000 active. max response, %. cell reporter, cycloheximide protein synthesis inhibition counterscreen; in the data active = max response mostly above about 13%, no sharp cut-off; inactive = mostly below about 14%; also: read at 38.3 µM for the half of the compounds with a filed dose; 0% is about no effect
# Lassa entry inh: blocks Lassa virus binding to or entry into cells. Lassa virus pseudotype entry inhibition, cell reporter. Potency, µM (top dose mostly 37.9 µM), for inactives: at the highest dose activity change, negative = inhibition, most hits filed as inhibitors. 1.2% of 300,000 active. AID 540256; calls by dose curve; tested in HEK293 cells; also: potency is read from the fitted curve at half-maximal effect; % is scaled to controls: 0 for no effect and ±100 for the full control effect; nearly all actives have a fitted effect of over 50% in size
# HCV inhibitor: HCV inhibition. 3.4% of 340,000 active. AID 651820. Huh7.5.1 HCVcc-Cre infection, luciferase reporter, 44 h. Potency, µM (doses to about 41.8 µM), inactives show top-dose activity change, negative = inhibition, actives largely listed as inhibitors; active = well fitted inhibition curve with a large enough effect; inconclusive = small, poorly fitted or top-dose-only effect, or another doubt; inactive = no such curve, though single readings can be large or run the other way; also: potency is read from the fitted curve at half-maximal effect; % is scaled to controls: 0 for no effect and ±100 for the full control effect
#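 Seed cells (1,000/well) for 4 h; treat with compound and infect with HCVcc-Cre, moi about 0.5. Incubate 44 h, then detect luciferase activity.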
# FMDV inh: antivirals against foot and mouth disease virus. FMDV antiviral cell-based qHTS. Potency, µM (doses to about 57.9 µM), without a hit: at the highest dose activity change, negative = inhibition, usual class: inhibitors. 1.2% of 410,000 active. AID 1159524; calls by dose curve; tested in HEK293T cells; also: read-out not given here; potency is read from the fitted curve at half-maximal effect; % is scaled to controls: 0 for no effect and ±100 for the full control effect; nearly all actives have a fitted effect of over 45% in size
# Shiga inhibitor: inhibitors of Shiga toxin in Vero cells. AID 2315. inhibition, % at 38.7 µM. Vero cells, Shiga toxin protein synthesis inhibition reporter. 9.2% of 290,000 active; in the data active = inhibition mostly above about 28%, no sharp cut-off; inactive = mostly below about 43%; also: 0% is about no effect
# MARV entry inh: blocks Marburg virus binding to or entry into cells; Marburg virus pseudotyped entry inhibition, cell reporter; Potency, µM (titrated, usually from 37.8 µM), inactives show at the highest dose activity change, negative = inhibition, most hits filed as inhibitors; 1.8% of 300,000 active; calls by dose curve; tested in HEK293 cells; also: potency is read from the fitted curve at half-maximal effect; % is scaled to controls: 0 for no effect and ±100 for the full control effect
# * = called active by the depositor; ? = inconclusive; · = no result shown; [ ] = another dose, or the depositor's remark.
SMILES,Cycloheximide cs,Lassa entry inh,HCV inhibitor,FMDV inh,Shiga inhibitor,MARV entry inh
CCC1(c2ccccc2)NC(=O)N(CC(=O)Nc2cc(S(=O)(=O)N3CCCCCC3)ccc2OC)C1=O (stereo not drawn),·,?,14µM*,-30%,·,?
O=C1CSC(c2ccncc2)N1Cc1ccco1 (stereo not drawn),-8,10%,21%,3%,-16,?
O=C(Nc1ccnn1C1CCN(Cc2ccc(OC(F)F)cc2)CC1)C1CCCC1,-2,?,22µM*,-25%,-20,?
Nc1c(OS(=O)(=O)c2ccccc2)cccc1OS(=O)(=O)c1ccccc1,·,·,·,64%,·,·
Cc1cccc(C)c1-n1nnnc1C(CCc1ccccc1)N1CCC(n2c(=O)[nH]c3ccccc32)CC1 (stereo not drawn),·,·,·,10µM*,·,·
O=C(NNC(=O)c1cccc(Cl)c1)NNC(=O)c1cccc(Cl)c1,·,1%,20%,-5%,·,14%
Cc1ccc(Cn2cccc(-c3nc4ccccc4s3)c2=O)cc1,43*,9%,?,36%,70*,?
CCc1cc(=O)oc2cc(OCc3ccc(C(=O)O)o3)ccc12,15*,·,20%,39%,28,·
N#C/C(=C(\O)c1ccco1)c1ccccn1,31*,-5%,5%,33%,70*,23%
COc1ccc(C)cc1NC(=O)c1cc2ccccc2o1,40,2%,-12%,20%,42,15%
COc1ccc(OCCn2cc(C=O)c3ccccc32)cc1,-3,?,-6%,?,12,?
CC(C)c1ccc(N(CC(=O)NCCSCc2ccco2)S(C)(=O)=O)cc1,-2,-16%,-5%,-6%,-4,?
CC(=O)Nc1cccc(NC(=O)Nc2cccc3ccccc23)c1,10,·,-15%,-29%,-24,·
COc1ccc(Cc2nc(-c3cccs3)no2)cc1OC,24*,·,?,-13%,29,·
CCOc1ccc(CNC(=O)C(C)n2ncn3cccc3c2=O)cc1 (stereo not drawn),·,-6%[46.1 µM],·,-17%,·,-7%[46.1 µM]
C#CCn1cc(/C=N/Nc2nc3ccccc3[nH]2)c2ccccc21,54*,?,?,-16%,81*,?
Cc1ccc(Cl)cc1N1CCN(S(=O)(=O)c2cn(C)cn2)CC1,-9,·,17%,-13%,-7,·
CCN(CCO)c1ncnc2c1sc1nc(CC(C)C)c3c(c12)CC(C)(C)OC3,-4,2%,14µM*,-14%,9,-19%
O=C(c1cc2ccccc2cc1O)N1CCN(c2ccc([N+](=O)[O-])cc2)CC1,·,-4%,?,-10%,·,-10%
COc1ccc(NC(C)=O)cc1NC(=O)CSc1nnc(-c2ccccc2)n1N,18,-17%,-4%,3%,60*,24%
CCc1cc2c(=O)c(-c3nc4ccccc4[nH]3)coc2c(CN2CCC(C)CC2)c1O,·,·,·,·,·,1%
COc1ccc(OCc2cc(C(=O)N(C)Cc3cnccn3)no2)c(Cl)c1,46*,-15%,·,29%,78*,-6%
CC1(C)Cc2nc3sc4c(N(CCO)CCO)nnnc4c3cc2CO1,29*,9%[46.1 µM],-14%,-20%,78*,12%[46.1 µM]
CCCn1c(NC(=O)C2CCN(S(=O)(=O)c3cccs3)CC2)nc2ccccc21,0,?,14µM*,?,-22,13µM*
CCCN1C(=O)c2ccc(C(=O)Nc3nccs3)cc2C1=O,11*,6%,0%,17%,65*,3%
COc1ccc(/C=N/NC(=O)C(=O)Nc2ccccn2)cc1OC,-3,18%,10%,-23%,-12,8%
C=CCn1c(SCC(=O)N2CC(=O)Nc3ccccc32)nc2scc(-c3ccccc3)c2c1=O,2,?,-18%,?,-19,?
CCOC(=O)/C=C/C(=O)OCC(=O)Nc1cccc(Br)c1,19,-4%,0%,1%,-2,-6%[46.1 µM]
